The term inhibition denotes the drop in the measured response relative to a control, in per cent.

Among all 360,000 compounds or so, about 1,300 (0.36%) were called active. The sample holds actives, similar compounds and a random draw of the others, so the mix is not that of the screen. A number with no mark means an inactive call. Cut-off read from the data, not from the text of the source: active = inhibition above about 34% (passing the limit was not always enough); inactive = the rest.

The target of the test is C-X-C chemokine receptor type 6 (Homo sapiens) (UniProt O00574). The test is described as follows: blockade of CXCL16-induced CXCR6 beta-arrestin recruitment – cell-based, luminescence, CHO-K1 PathHunter, 1536-well, primary screen (AID 602244).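 Note: antagonist mode with CXCL16 agonist at 10 nM final; 0% = 10 nM CXCL16 with DMSO and 100% = unstimulated wells without agonist.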 The following applies: at 20 µM, stronger effect = higher value. On the technique in general: Recruitment of arrestin is a read-out of receptor activation apart from second messengers.
Chain of C-X-C chemokine receptor type 6 (Homo sapiens) (O00574 whole entry, looked up): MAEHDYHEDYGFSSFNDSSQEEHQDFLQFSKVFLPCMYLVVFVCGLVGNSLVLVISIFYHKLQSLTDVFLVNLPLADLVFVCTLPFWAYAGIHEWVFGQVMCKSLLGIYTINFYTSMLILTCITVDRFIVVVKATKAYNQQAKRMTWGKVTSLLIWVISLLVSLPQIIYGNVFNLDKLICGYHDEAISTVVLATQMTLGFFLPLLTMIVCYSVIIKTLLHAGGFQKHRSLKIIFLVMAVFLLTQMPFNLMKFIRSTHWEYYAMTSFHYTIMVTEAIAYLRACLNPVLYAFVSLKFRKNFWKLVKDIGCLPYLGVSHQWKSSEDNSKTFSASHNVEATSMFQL
As to `Cc1ccc(CCNC(=O)C2CCN(S(=O)(=O)N3CCCC3)CC2)cc1`, the inhibition is 0.7%. For `O=C(C1CC(=O)N(C2CCCC2)C1)N1CCN(c2cccc(C(F)(F)F)c2)CC1` (stereo unspecified), the inhibition was -1.4%.

`CN(CC(=O)Nc1ccc(F)cc1)CC(=O)Nc1ccc(Cl)c(S(=O)(=O)N2CCOCC2)c1`: the inhibition is -1%. Regarding `Cc1ccc(S(=O)(=O)CCC(=O)OCC(=O)N(C)Cc2ccccc2)cc1`, the inhibition was 0.4%. Turning to `O=C1CCCN1C(=O)COc1ccc([N+](=O)[O-])cc1`, the inhibition was -0.7%. Take `Nc1ccccc1SC(C[N+](=O)[O-])c1ccccc1` (stereo unspecified): the inhibition was 43.8% (active). Next, `CC(NC(=O)Cn1cc(C(F)(F)F)cc(Cl)c1=O)c1ccccc1` (stereo unspecified): -4.9%.

On to `CC(=O)c1cc(NC(=O)c2ccccc2)c(=O)oc1/C=C/N(C)C`, for which the inhibition is 9.9%. With `CC(C)c1nc2sc3c(c2c(=O)n1N)CC(C)(C)OC3`, the inhibition is 2.4%. For `Cc1ccc(NC(=O)CCC(=O)c2ccc(Br)cc2)cc1`, the inhibition is -2.1%. For the compound `CCC(=O)OCCNc1nc(-c2ccccc2)nc2ccccc12`, the inhibition was 40.8% (active). With `CCc1noc(C)c1C(=O)N1CCCSC1=Nc1ccccc1OC` the figure was -1.3%. Consider `CCCNC(=O)c1onc(CSc2ccc(F)cc2)c1C(=O)NC(C)C`, for which the inhibition was 2.3%. For the compound `Cc1cccc(NC(=O)C2CCN(S(=O)(=O)c3cccc4cccnc34)CC2)c1`, the inhibition was 9.3%. Consider `CCCNC(=O)C1(C)CCCN(C(=O)c2oc3ccccc3c2C)C1` (stereo unspecified), for which the inhibition was 6.5%. As to `Oc1ccc2ccccc2c1N=Nc1nccs1`, the inhibition is 65.1% (active). Take `O=C(OC1CCCCC1=O)c1cccc(S(=O)(=O)NCc2ccccc2)c1` (stereo unspecified): the inhibition is 7.3%. With `COCCC(=O)N1CCC(Oc2ccc(C(=O)NCc3ccon3)cc2)CC1` the figure was 6.3%.

On to `COc1cccc(NC(=O)C(=O)c2cn(CC(=O)N3CCOCC3)c3ccccc23)c1`, for which the inhibition was 6%.

In the case of `Cc1ccc(C(=O)NC2CCN(C(=O)Nc3ccc(F)cc3)CC2)cc1`, the inhibition was -6%. Regarding `O=[N+]([O-])/C=C/c1ccc2c(ccn2Cc2ccccc2)c1`, the inhibition is 73.1% (active). For the compound `CN(C)S(=O)(=O)c1ccc(Cl)c(NC(=O)COC(=O)CC(NC(N)=O)c2ccc(Cl)cc2)c1` (stereo unspecified), the inhibition is -0.2%. With `CCN(CC)CCn1c(/N=C/c2cc(Br)ccc2O)nc2ccccc21` the figure was 0.9%. Next, `O=C(O)c1ccc(NN=CC2=C(N3CCOCC3)/C(=C/c3ccccc3)CC2)cc1`: -2.9%; `CC(C)(C)S(=O)(=O)c1ccccc1-c1noc(-c2ccccc2)c1C(N)=O`: -0.6%; `COc1ccc(C[C@H]2CN3C(=NC[C@H]3C)N2CCNC(=O)CCC2CCCCC2)cc1`: 5.3%. Take `O=C(Cn1ncc2c3ccccc3n(Cc3ccccc3)c2c1=O)NCCCN1CCOCC1`: the inhibition is 8.7%. Turning to `O=[N+]([O-])c1ccc(N=NNc2ccc([N+](=O)[O-])cc2)cc1`, the inhibition is 39.7% (active). Take `COc1ccccc1-c1cc(NC(C)=O)c2ncc(-c3ccc(F)cc3)n2c1`: the inhibition was 8.7%. As for `CCCNC(=O)c1cnc(-c2ccccc2)nc1-c1ccccc1`, the inhibition was 12%.

Take `O=C1CC(c2cccc(F)c2)C2=C(CCCC2=O)N1` (stereo unspecified): the inhibition was -9.4%.

For `CCCNC(=O)C1(C)CCN(C(=O)c2cc(F)ccc2C)C1` (stereo unspecified), the inhibition is 0.9%. Next, `CCN(CC)Cc1csc2ccc(Br)cc12`: 5.6%. Consider `Cc1ccc(N2C(=O)SC(N(CC(=O)O)c3ccc(C)cc3)C2=O)cc1` (stereo unspecified), for which the inhibition was 4%. For the compound `O=C1Nc2ccc(Br)cc2/C1=N/N=C/C1=C(N2CCOCC2)C(=C\c2ccccc2)/CC1`, the inhibition is 41.2% (active).

With `COC(=O)c1cc(OC)c(OC)cc1NC(=O)C1CCCO1` (stereo unspecified), the inhibition is 0.8%.

Regarding `COc1cc(SC#N)ccc1N=Cc1c(C)[nH]n(-c2ccc(C)cc2)c1=O`, the inhibition is -2%. With `COC(=O)c1ccccc1N=NNc1ccc([N+](=O)[O-])cc1` the figure was -5.2%; with `CC(=O)c1ccc(S(=O)(=O)N(C)CCCC(=O)N(C)Cc2ccccc2F)cc1`, 0.4%; with `CCCCCOC(=O)c1ccc(N2C(=O)C3C4C=CC(C4)C3C2=O)cc1` (stereo unspecified), 4.9%.

Regarding `O=C(NCCCc1ccccc1)c1cc(COc2c(F)cccc2F)on1`, the inhibition is 7.9%. Take `Cc1ccc(-c2nn(-c3ccc(F)cc3)cc2C(=O)NCC(c2cccs2)N2CCOCC2)cc1` (stereo unspecified): the inhibition is 15.5%.

Regarding `CN(CCc1ccccc1)C(=O)c1cccc(NC(=O)Cc2ccc([N+](=O)[O-])cc2)c1`, the inhibition is -6.9%.

Consider `O=c1ccc2c(-c3ccccc3S(=O)(=O)O)c3ccc(O)c(O)c3oc-2c1O`, for which the inhibition is 47.9% (active). With `CN1CCC(N(C)S(=O)(=O)c2ccc(NC(=O)c3cccc(C#N)c3)cc2)CC1` the figure was -0.9%; with `Cc1ccc(-c2ccnc3[nH]n(-c4ccccc4)c(=O)c23)cc1`, 12.9%. Take `Cc1noc(C)c1C(=O)N(CC(=O)NC1CCCC1)Cc1ccccc1F`: the inhibition is -0.5%. On to `c1ccc(-n2cccc2)c(N2CCCCC2)c1`, for which the inhibition was -7.4%.

With `O=C(CNC(=O)c1cccnc1)N/N=C/c1cc(Br)c(O)c(Br)c1`, the inhibition was 1.1%. As to `CC(C)CCNC(=O)c1cccnc1Sc1ccccc1`, the inhibition was -0.4%. Regarding `Cc1cccc(NC(=O)c2nc(S(=O)(=O)Cc3ccccc3)ncc2Cl)c1`, the inhibition was 64.6% (active). Regarding `CC1CCN(CCCNC(=O)CN2C(=O)CSc3ccc(S(=O)(=O)N4CCCCC4)cc32)CC1`, the inhibition was 2%. Turning to `Cc1cc(C)c(C)c(S(=O)(=O)N[C@@H](C)C(=O)OC(C)C(=O)NC(N)=O)c1C` (stereo partly specified), the inhibition was 7%. For the compound `Cc1ccc(NC(=O)CN(C)C(=O)COC(=O)c2nccnc2N)cc1`, the inhibition is -1.8%. In the case of `O=C(Nc1ccccc1)c1nnsc1S(=O)(=O)c1ccc(Cl)cc1`, the inhibition was 96.4% (active). For the compound `O=C(CNc1ccccc1N1CCCC1=O)Nc1cc(Cl)ccc1-n1cncn1`, the inhibition is -1%.

With `CCCCN(C)CCNC(=O)CSCc1ccc(C)cc1`, the inhibition was 2.3%.

For `Cc1ccc(S(=O)(=O)N2CC[C@H]3[C@@H](C2)C(=O)C[C@@H](c2ccccc2)N3S(=O)(=O)c2ccc(C)cc2)cc1`, the inhibition is -1.4%.

As for `Cc1cccc(-n2c(O)c(C=Nc3ccccc3N)c(=O)[nH]c2=O)c1`, the inhibition was 108% (active).

Turning to `COCCNc1nc(-c2ccccc2)nc2c1oc1ccccc12`, the inhibition is -2.7%. Next, `Cc1cc(C(=O)NCCCc2ccccc2)no1`: 48.5% (active).

The values above are taken from PubChem BioAssay AID602244 (Sanford-Burnham Center for Chemical Genomics, 2012).
